# Measurements as given in PubChem BioAssay AID720518 (National Center for Advancing Translational Sciences (NCATS), 2013).
# Results filed as inconclusive are left out. The source made the active and inactive calls. The call rests on the fitted dose curve.
# Test: qHTS for Inhibitors of Cell Surface uPA Generation: Wild-type Protective Antigen (WT-PrAg) Counterscreen for Cherry-picked Compounds; further: 0% is about no effect
# Settings: cells, WT protective antigen toxicity counterscreen; series mostly up to 115 µM; activity (protection): at the top concentration
row,SMILES,activity (protection)
1,O=C(Nc1cccc(NC(=O)c2ccc(F)cc2)c1)c1ccc(F)cc1,0.799% (inactive)
2,COc1cc(SC)ccc1C(=O)OCc1nc2ccsc2c(=O)[nH]1,0.671% (inactive)
3,CCOc1cc(C)c(S(=O)(=O)N2CCCCC2)cc1C,-1.61% (inactive)
4,Cc1ccc(-n2cccc2C(=O)NS(=O)(=O)c2ccc(C)cc2)cc1,-0.321% (inactive)
5,CC1CCC(NC(=O)c2nn(C)c3c2CS(=O)(=O)c2ccccc2-3)CC1 (centres undefined),-1.64% (inactive)
6,CC(=O)n1cc(/C=N/NC(=O)c2ccc([N+](=O)[O-])cc2)c2ccccc21,-1.78% (inactive)
7,CC(C)C[C@H]1CN([C@@H](CC(C)C)CN2CCCC2CN2C(=S)NC[C@@H]2Cc2ccc(O)cc2)C(=S)N1CC1CCCCC1 (some centres undefined),-0.649% (inactive)
8,COc1ccc(C2=NOC(CNC(N)=S)C2)cc1 (centres undefined),-1.29% (inactive)
9,CC/C(=N\Nc1ccccc1[N+](=O)[O-])c1ccc(O)cc1,-1.06% (inactive)
10,O=C1CCCc2ccccc2N1Cc1ccc(F)cc1,-1.1% (inactive)
11,CC1(C(=O)OCC(=O)Nc2ccc(Cl)cn2)CC1(Cl)Cl (centres undefined),5.25% (inactive)
12,CS(=O)(=O)N1CCC(C(=O)Nc2ccccc2)CC1,0.215% (inactive)
13,Cc1ccc(S(=O)(=O)N2CCN(C(=O)c3n[nH]c(=O)c4ccccc34)CC2)cc1,-0.765% (inactive)
14,NC(=O)c1ccccc1NC(=O)CC12CC3CC(CC(C3)C1)C2,-1.39% (inactive)
15,COc1ccc(NS(=O)(=O)c2cc3c(cc2C)NC(=O)CO3)c(OC)c1,-1.08% (inactive)
16,CCCCNc1nnc(SCC(=O)c2c(N)n(CCC)c(=O)[nH]c2=O)s1,10.7% (inactive)
17,COc1ccccc1N1CCN(C2CC(=O)N(c3ccccc3)C2=O)CC1 (centres undefined),-1.25% (inactive)
18,C[C@H]([C@H](O)c1ccccc1)N(C)C(=O)CN,1.02% (inactive)
19,O=C(OCC(=O)N1CCOCC1)c1c(Cl)ccc(Cl)c1Cl,-0.419% (inactive)
20,COc1ccc(C(=O)OCC(=O)N(C)C2CCS(=O)(=O)C2)cc1S(=O)(=O)N(C)Cc1ccccc1 (centres undefined),1.43% (inactive)

row,SMILES,activity (protection)
1,COc1ccc(C(=O)NCCCN2CCOCC2)cc1,-0.755% (inactive)
2,Cc1ccc(CN2CCN(Cc3cc4ccccc4o3)CC2CCO)cc1 (centres undefined),-0.17% (inactive)
3,COC(=O)/C(C#N)=C/c1c(N2CCN(c3ccccc3)CC2)nc2c(C)cccn2c1=O,-0.794% (inactive)
4,CC(C)N1CCc2c(sc(NC(=O)CCc3ccccc3)c2C(N)=O)C1,4.95% (inactive)
5,O=C(C1=C[C@H](c2ccccc2)C[C@H](OCCCCO)O1)N1CCN(Cc2ccc3c(c2)OCO3)CC1,-2.28% (inactive)
6,O=C(c1cc2cc([N+](=O)[O-])ccc2s1)N1CCOCC1,-1.68% (inactive)
7,CC(C)c1ccc(NC(=O)COc2ccc(S(=O)(=O)N3CCOCC3)cc2)cc1,0.0707% (inactive)
8,O=C(COc1ncnc2sccc12)Nc1cccc(S(=O)(=O)N2CCCC2)c1,-0.649% (inactive)
9,CC1(NC(=O)CSc2nnc(-c3c[nH]c4ccccc34)n2C2CC2)CCS(=O)(=O)C1 (centres undefined),1.32% (inactive)
10,CC(C)(C)OC(=O)N(Cc1ccccc1)Cc1ccccc1OCc1cccc(NC(=O)C2CC2)c1,-1.87% (inactive)
11,Cc1cc2c(cc1S(=O)(=O)Nc1ccc(F)cc1)n(C)c(=O)c(=O)n2C,-0.472% (inactive)
12,CCOCCOc1cc(NCc2ccccc2)c2ncn(C(C)C)c2c1,-2.32% (inactive)
13,CNS(=O)(=O)c1cc(-c2nnc(Nc3ccc(CC(N)=O)cc3)c3ccccc23)ccc1C,-0.139% (inactive)
14,CCCS(=O)(=O)c1ccc(COC(=O)Cc2ccc([N+](=O)[O-])cc2)cc1,-0.882% (inactive)
15,Cc1cc(C(=O)NP(=O)(N2CCOCC2)N2CCOCC2)c(C)n1C1CC1,2.08% (inactive)
16,COc1cc(C(=O)Nc2nnc(C)s2)cc(OC)c1OC,-1.63% (inactive)
17,COc1cccc(C2CC(c3ccc(C)cc3)n3ncnc3N2)c1 (centres undefined),0.394% (inactive)
18,CCOC(=O)C1=C(CN2CCN(C(=O)c3ccco3)CC2)NC(=O)NC1c1ccccc1 (centres undefined),-0.235% (inactive)
19,Cc1cccc(N2C(=O)c3cccc(Oc4ccc(Cl)cc4)c3C2=O)c1,0.86% (inactive)
